Test results taken from the supplement of paper PMC10849652.
Targets with a hit are over-represented here; the source holds about 7,900 in all. About 0.6% of all pairs of compound and target were hits.

Columns and labels:
Test in all cases: log2 fold change, soluble protein after heating vs DMSO (PISA); higher = thermal stabilisation; K562 cells, 10 uM, 30 min; active = over 0.2 and 3.5 SD of the protein, either way, in both replicates (recomputed)
[1] = compound: CC[C@@H]1C(=O)N(C)c2cnc(Nc3ccc(C(=O)NC4CCN(C)CC4)cc3OC)nc2N1C1CCCC1
Outline: (§1)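 K562 cells at 2×10^6 cells/mL were exposed to 10 μM compound for 30 min, then aliquots were heated for 3 min across 48°C-58°C, pooled, and extracted in PBS containing 0.5% NP-40 at 4°C. The supernatant after 21,000xg for 90 min was taken as soluble protein and measured by TMTpro 16plex LC-MS/MS with channel sums equalised. Thermal stability is reported relative to control samples, with values from duplicates. Fold changes are given on a log2 scale.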

[2] = compound: CC[C@@H]1C(=O)N(C)c2cnc(Nc3ccc(C(=O)N[C@H]4CC[C@H](N5CCN(CC6CC6)CC5)CC4)cc3OC)nc2N1C(C)C [volasertib]
Outline: as §1

[3] = compound: CC[C@H](C)N1C=C(C2=C(C=C(C=C21)C3=CN=C(C=C3)N4CCNCC4)C(=O)NCC5=C(C=C(NC5=O)C)C)C
Outline: as §1

[4] = compound: CC[C@H](C)[C@@H](C(=O)N[C@@H]([C@@H](C)O)C(=O)N[C@@H](CC(C)C)C(=O)[C@]1(CO1)C)NC(=O)[C@H]([C@@H](C)CC)N(C)C(=O)C [epoxomicin]
Outline: as §1

[5] = compound: CCn1c(C(=O)N(C2CC2)C2CC2)cc2c3c(ncn3C)c(Nc3cc(C)n(C)n3)nc21
Outline: as §1

[6] = compound: CCn1cc(-c2ccnc3[nH]c(-c4cccc(CN(C)C)c4)cc23)c(-c2ccc(NC(=O)N(C)C)cc2)n1
Outline: as §1

[7] = compound: CN(C)CC(=O)Nc1ccc2[nH]c(=O)c3ccccc3c2c1
Outline: as §1

[8] = compound: CN(CCOC1=CC=C(C=C1)C[C@H]2C(=O)NC(=O)S2)C3=CC=CC=N3 (racemic) [rosiglitazone]
Outline: as §1

[9] = compound: CN1C2=C(C3=C1C(=O)N(N=C3)CC4=CC(=CC=C4)N)SC(=C2)S(=O)C
Outline: as §1

[10] = compound: CN1CCC(CNc2ccc3ncc(-c4cccc(OC(F)(F)F)c4)n3n2)CC1
Outline: as §1

Measured: log2 fold change

SPG21 (UniProt Q9NZD8)
active: [2] -0.615 | [4] 0.315
inactive: [1] -0.082 | [3] 0.065 | [5] -0.013 | [6] 0.037 | [7] 0.018 | [8] 0.123 | [9] -0.098 | [10] -0.21

SURF1 (UniProt Q15526)
active: [2] -0.274 | [10] -0.311
inactive: [1] -0.085 | [3] -0.055 | [4] 0.012 | [5] -0.013 | [6] -0.059 | [7] 0.013 | [8] 0.035 | [9] -0.016

TAF9 (UniProt Q16594)
inactive: [1] -0.028 | [2] 0.095 | [3] -0.029 | [4] 0.12 | [5] 0.025 | [6] 0.034 | [7] -0.021 | [8] -0.001 | [9] 0.061 | [10] 0.077

TGFBR1 isoform 2 (UniProt P36897)
inactive: [1] -0.041 | [2] -0.179 | [3] -0.022 | [4] 0.033 | [5] -0.049 | [6] -0.023 | [7] -0.028 | [8] 0.122 | [9] 0.021 | [10] 0.076

SNX1 (UniProt Q13596)
inactive: [1] -0.135 | [2] -0.113 | [3] 0.096 | [4] 0.037 | [5] -0.096 | [6] -0.107 | [7] 0.003 | [8] 0.079 | [9] -0.029
active: [10] -0.605

STAT3 (UniProt P40763)
inactive: [3] 0.056 | [4] 0.002 | [5] -0.052 | [6] -0.059 | [7] 0.052 | [8] 0.063 | [9] -0.047
active: [1] -0.336 | [2] -0.767 | [10] -0.275

SPR (UniProt P35270)
active: [5] 0.412
inactive: [1] 0.02 | [2] 0.165 | [3] 0.013 | [4] -0.054 | [6] 0.073 | [7] 0.153 | [8] 0.008 | [9] -0.184 | [10] 0.012

STEAP3 isoform 2 (UniProt Q658P3)
inactive: [1] 0.036 | [2] -0.013 | [3] -0.023 | [4] 0.01 | [5] 0.028 | [6] -0.084 | [7] 0.002 | [8] 0.021 | [9] 0.041 | [10] -0.096

TERF2IP (UniProt Q9NYB0)
Chain of UniProt Q9NYB0 (Q9NYB0 whole entry, looked up): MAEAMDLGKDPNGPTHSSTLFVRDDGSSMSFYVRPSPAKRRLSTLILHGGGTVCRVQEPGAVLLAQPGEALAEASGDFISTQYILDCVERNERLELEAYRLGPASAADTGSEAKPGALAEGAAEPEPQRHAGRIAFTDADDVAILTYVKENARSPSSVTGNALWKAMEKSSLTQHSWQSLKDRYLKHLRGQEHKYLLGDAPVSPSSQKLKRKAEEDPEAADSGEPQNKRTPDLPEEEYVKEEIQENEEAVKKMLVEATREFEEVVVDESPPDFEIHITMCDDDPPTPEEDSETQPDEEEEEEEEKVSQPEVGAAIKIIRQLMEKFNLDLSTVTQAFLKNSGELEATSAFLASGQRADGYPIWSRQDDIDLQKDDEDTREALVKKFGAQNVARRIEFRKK
inactive: [1] -0.038 | [2] -0.205 | [3] 0.001 | [4] 0.081 | [5] 0.02 | [6] 0.01 | [7] 0.045 | [8] 0.016 | [9] 0.026 | [10] -0.039

SMARCE1 (UniProt Q969G3)
inactive: [1] -0.006 | [2] -0.125 | [3] 0.087 | [4] -0.033 | [5] -0.071 | [6] 0.053 | [7] -0.036 | [8] -0.222 | [9] 0.058 | [10] -0.045

STAT5A (UniProt P42229)
Chain of UniProt P42229 (P42229 whole entry, looked up): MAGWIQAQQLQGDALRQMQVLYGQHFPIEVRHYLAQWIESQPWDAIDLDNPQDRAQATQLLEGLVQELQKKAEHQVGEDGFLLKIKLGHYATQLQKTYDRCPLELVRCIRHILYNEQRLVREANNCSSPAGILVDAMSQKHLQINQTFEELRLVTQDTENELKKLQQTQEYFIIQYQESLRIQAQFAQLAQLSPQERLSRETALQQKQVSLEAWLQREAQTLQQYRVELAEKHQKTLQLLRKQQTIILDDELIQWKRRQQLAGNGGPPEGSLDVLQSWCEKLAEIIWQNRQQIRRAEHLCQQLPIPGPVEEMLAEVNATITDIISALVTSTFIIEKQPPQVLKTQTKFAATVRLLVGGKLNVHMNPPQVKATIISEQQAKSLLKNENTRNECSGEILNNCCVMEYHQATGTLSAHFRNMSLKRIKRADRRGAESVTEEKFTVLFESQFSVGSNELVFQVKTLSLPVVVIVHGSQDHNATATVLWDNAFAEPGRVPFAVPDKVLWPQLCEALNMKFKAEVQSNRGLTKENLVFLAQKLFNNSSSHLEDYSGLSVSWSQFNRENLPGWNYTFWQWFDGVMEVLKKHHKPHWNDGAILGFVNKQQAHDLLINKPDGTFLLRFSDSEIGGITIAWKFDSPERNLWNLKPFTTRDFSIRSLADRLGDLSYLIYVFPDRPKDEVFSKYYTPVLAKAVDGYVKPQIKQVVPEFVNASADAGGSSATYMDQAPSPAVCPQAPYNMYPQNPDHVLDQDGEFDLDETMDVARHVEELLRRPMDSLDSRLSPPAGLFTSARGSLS
active: [2] -0.633
inactive: [1] -0.225 | [3] 0.121 | [4] 0.072 | [5] -0.072 | [6] 0.041 | [7] 0.074 | [8] 0.056 | [9] -0.005 | [10] -0.109

SLC30A10 (UniProt Q6XR72)
Chain of UniProt Q6XR72 (Q6XR72 whole entry, looked up): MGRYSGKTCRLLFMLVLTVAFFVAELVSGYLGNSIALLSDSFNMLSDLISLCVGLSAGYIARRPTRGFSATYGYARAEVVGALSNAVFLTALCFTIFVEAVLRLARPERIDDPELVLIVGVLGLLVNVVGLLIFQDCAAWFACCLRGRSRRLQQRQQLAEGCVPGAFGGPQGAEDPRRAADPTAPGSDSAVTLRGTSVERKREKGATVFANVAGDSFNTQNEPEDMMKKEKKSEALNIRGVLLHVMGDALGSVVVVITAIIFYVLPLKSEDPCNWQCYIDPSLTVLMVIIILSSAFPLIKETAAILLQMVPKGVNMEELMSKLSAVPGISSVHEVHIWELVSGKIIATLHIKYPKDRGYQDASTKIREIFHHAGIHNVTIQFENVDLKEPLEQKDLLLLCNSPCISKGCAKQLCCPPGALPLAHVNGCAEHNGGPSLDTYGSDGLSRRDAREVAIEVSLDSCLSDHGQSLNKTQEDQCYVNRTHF
inactive: [1] 0 | [2] -0.052 | [3] -0.052 | [4] 0.045 | [5] 0.023 | [6] -0.244 | [7] -0.028 | [8] 0.039 | [9] -0.087 | [10] 0.044

TANK (UniProt Q92844)
inactive: [1] 0.057 | [2] -0.105 | [3] -0.064 | [4] -0.021 | [5] -0.074 | [6] 0.074 | [7] -0.012 | [8] -0.012 | [9] -0.117 | [10] -0.072

SUPT5H (UniProt O00267)
inactive: [1] -0.018 | [3] 0.084 | [4] 0.062 | [5] -0.054 | [6] -0.065 | [7] 0.056 | [8] 0.057 | [9] -0.056 | [10] -0.117
active: [2] -0.224

STIM1 (UniProt Q13586)
inactive: [1] -0.116 | [2] -0.206 | [3] 0.025 | [4] 0.028 | [5] 0.004 | [6] 0.023 | [7] 0.007 | [8] 0.037 | [9] -0.047 | [10] -0.195

STOM (UniProt P27105)
active: [10] 0.317
inactive: [1] 0.087 | [2] 0.096 | [3] -0.08 | [4] -0.006 | [5] 0.009 | [6] -0.164 | [7] -0.057 | [8] -0.065 | [9] 0.085

SRPRB (UniProt Q9Y5M8)
inactive: [1] -0.141 | [2] -0.048 | [3] 0.031 | [4] 0.1 | [5] -0.046 | [6] -0.134 | [7] 0.042 | [8] 0.002 | [9] -0.05 | [10] 0.051

SLC27A4 (UniProt Q6P1M0)
inactive: [1] -0.048 | [3] 0.03 | [4] -0.064 | [5] -0.014 | [6] -0.036 | [7] 0.04 | [8] 0.066 | [9] -0.051 | [10] -0.158
active: [2] -0.473

SNX6 (UniProt Q9UNH7)
active: [10] -0.77
inactive: [1] -0.142 | [2] -0.047 | [3] 0.117 | [4] 0.015 | [5] -0.141 | [6] -0.131 | [7] 0.005 | [8] 0.08 | [9] 0.016

SPPL2B (UniProt Q8TCT7)
inactive: [1] 0.039 | [2] 0 | [3] -0.003 | [4] -0.076 | [5] -0.004 | [6] 0.028 | [7] 0.035 | [8] -0.022 | [9] 0.033 | [10] -0.228

SPECC1 (UniProt Q5M775)
Chain of UniProt Q5M775 (Q5M775 whole entry, looked up): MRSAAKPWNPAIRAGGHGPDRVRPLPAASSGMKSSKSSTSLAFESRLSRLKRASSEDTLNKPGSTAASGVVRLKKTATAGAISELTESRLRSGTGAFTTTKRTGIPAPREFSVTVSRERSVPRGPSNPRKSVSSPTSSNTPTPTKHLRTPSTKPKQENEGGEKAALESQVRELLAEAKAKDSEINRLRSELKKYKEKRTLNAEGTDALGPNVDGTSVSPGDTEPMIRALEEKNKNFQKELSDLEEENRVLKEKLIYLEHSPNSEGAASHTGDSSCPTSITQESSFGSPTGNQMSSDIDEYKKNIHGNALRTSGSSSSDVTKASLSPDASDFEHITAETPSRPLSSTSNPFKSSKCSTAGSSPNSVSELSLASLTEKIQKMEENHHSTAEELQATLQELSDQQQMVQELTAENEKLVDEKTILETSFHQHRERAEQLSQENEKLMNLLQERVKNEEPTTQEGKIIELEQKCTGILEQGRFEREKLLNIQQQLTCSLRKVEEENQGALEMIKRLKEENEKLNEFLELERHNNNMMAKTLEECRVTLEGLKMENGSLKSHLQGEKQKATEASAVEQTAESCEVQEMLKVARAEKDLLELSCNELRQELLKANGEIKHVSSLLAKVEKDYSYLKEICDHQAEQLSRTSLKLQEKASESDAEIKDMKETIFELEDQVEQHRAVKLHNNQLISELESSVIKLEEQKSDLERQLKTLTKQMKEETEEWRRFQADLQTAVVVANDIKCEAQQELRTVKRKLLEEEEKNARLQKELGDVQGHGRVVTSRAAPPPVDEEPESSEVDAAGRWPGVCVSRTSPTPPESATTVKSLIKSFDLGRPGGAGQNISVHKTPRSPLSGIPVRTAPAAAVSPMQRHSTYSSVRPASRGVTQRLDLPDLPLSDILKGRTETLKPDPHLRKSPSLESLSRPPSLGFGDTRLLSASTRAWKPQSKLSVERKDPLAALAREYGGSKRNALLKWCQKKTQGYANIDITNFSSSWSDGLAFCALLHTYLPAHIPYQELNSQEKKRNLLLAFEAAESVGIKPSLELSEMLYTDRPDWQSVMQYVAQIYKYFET
inactive: [1] 0.109 | [2] 0.052 | [3] -0.013 | [4] -0.101 | [5] 0.037 | [6] 0.004 | [7] -0.111 | [8] 0.023 | [9] 0.07 | [10] -0.012

TBRG4 (UniProt Q969Z0)
inactive: [1] -0.361 | [2] -0.583 | [3] -0.003 | [4] 0.12 | [5] -0.034 | [6] 0.009 | [7] 0.111 | [8] 0.073 | [9] 0.047
active: [10] -1.19

SLC25A42 (UniProt Q86VD7)
Chain of UniProt Q86VD7 (Q86VD7 whole entry, looked up): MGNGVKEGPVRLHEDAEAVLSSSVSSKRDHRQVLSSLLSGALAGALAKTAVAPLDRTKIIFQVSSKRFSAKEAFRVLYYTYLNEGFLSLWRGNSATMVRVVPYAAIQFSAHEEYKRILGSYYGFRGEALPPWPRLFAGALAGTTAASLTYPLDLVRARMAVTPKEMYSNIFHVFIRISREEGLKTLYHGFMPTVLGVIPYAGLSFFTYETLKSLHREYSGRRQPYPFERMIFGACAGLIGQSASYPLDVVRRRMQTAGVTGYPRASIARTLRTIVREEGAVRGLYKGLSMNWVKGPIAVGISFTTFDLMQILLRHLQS
inactive: [1] -0.025 | [2] 0.039 | [3] -0.028 | [4] 0 | [5] 0.019 | [6] 0.002 | [7] -0.021 | [8] 0.025 | [9] 0.022 | [10] 0.022

SRSF6 (UniProt Q13247)
inactive: [1] 0.011 | [2] 0.174 | [3] 0.116 | [4] -0.181 | [5] -0.004 | [6] 0.028 | [7] -0.08 | [8] -0.043 | [9] 0.207 | [10] 0.315

TARBP1 (UniProt Q13395)
Chain of UniProt Q13395 (Q13395 whole entry, looked up): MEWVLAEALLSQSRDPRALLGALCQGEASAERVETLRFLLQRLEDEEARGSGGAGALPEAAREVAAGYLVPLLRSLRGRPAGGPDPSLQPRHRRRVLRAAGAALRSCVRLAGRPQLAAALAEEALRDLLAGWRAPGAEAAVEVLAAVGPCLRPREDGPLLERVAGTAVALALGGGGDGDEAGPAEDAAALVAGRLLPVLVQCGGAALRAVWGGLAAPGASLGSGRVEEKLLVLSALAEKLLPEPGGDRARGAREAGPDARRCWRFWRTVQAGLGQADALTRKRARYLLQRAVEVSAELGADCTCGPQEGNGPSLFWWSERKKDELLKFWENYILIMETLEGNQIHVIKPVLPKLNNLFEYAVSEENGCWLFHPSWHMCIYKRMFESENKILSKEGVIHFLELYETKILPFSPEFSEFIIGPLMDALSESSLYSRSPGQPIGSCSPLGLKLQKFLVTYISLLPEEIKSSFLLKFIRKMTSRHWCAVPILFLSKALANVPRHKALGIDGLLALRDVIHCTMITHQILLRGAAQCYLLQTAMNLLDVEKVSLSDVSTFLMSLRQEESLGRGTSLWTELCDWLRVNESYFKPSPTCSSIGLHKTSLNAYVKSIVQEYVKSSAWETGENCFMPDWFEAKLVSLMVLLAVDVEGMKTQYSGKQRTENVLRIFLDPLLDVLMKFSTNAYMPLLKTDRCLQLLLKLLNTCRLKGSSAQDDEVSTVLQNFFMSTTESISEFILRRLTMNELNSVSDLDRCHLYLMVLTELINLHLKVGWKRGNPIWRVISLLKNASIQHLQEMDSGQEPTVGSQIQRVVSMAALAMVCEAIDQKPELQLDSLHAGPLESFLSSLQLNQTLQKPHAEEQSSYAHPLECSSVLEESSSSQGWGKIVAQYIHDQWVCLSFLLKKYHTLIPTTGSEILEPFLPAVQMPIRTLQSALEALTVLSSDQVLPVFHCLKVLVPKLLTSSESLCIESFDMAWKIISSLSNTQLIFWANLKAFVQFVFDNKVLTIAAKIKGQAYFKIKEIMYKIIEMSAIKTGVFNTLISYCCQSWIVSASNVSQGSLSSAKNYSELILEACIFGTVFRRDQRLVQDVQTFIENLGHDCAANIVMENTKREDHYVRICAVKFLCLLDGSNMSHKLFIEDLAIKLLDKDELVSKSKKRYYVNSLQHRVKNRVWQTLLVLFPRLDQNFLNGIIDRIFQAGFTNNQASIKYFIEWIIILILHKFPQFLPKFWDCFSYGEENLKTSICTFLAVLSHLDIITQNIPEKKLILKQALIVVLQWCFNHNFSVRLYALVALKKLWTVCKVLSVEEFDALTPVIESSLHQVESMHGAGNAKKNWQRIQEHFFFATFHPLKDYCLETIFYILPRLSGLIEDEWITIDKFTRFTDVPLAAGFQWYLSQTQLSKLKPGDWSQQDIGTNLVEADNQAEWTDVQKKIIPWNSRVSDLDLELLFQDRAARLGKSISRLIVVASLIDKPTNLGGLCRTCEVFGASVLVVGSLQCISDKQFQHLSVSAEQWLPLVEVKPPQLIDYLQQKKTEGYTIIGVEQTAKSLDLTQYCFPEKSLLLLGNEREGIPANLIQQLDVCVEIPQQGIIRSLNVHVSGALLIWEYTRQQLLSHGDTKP
inactive: [1] -0.022 | [3] -0.107 | [4] 0.121 | [5] 0.018 | [6] 0.077 | [7] -0.012 | [8] 0.013 | [9] 0.001 | [10] -0.027
active: [2] -0.337

ST3GAL2 (UniProt Q16842)
inactive: [1] -0.28 | [3] -0.053 | [4] -0.053 | [5] -0.038 | [6] 0.062 | [7] 0.005 | [8] 0.011 | [9] -0.071
active: [2] -0.562 | [10] -0.474

SRSF10 (UniProt O75494)
Chain of UniProt O75494 (O75494 whole entry, looked up): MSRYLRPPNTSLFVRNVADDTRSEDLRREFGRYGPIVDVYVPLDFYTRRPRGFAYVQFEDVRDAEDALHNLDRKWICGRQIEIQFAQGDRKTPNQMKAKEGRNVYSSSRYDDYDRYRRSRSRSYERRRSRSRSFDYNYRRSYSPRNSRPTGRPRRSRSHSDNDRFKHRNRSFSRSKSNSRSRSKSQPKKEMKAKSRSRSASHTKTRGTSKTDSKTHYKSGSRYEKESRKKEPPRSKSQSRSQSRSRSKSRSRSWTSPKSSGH
inactive: [1] 0.141 | [2] 0.274 | [3] -0.197 | [4] -0.408 | [5] 0.047 | [6] 0.276 | [7] -0.127 | [8] -0.073 | [9] 0.498 | [10] 0.237

SLC25A39 (UniProt Q9BZJ4)
inactive: [1] 0.029 | [2] -0.06 | [3] 0.087 | [4] 0.081 | [5] 0.096 | [6] -0.12 | [7] 0.06 | [8] -0.03 | [9] 0.012
active: [10] -0.82

SULT1A1 (UniProt P50225)
inactive: [1] -0.159 | [3] 0.091 | [4] 0.026 | [5] -0.056 | [6] -0.106 | [7] 0.105 | [8] 0.025 | [9] 0.072 | [10] -0.208
active: [2] -0.445

TIMM10B (UniProt Q9Y5J6)
Chain of UniProt Q9Y5J6 (Q9Y5J6 whole entry, looked up): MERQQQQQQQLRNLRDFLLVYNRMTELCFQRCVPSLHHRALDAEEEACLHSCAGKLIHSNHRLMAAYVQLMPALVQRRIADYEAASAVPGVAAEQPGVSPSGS
inactive: [1] 0.033 | [2] -0.011 | [3] -0.064 | [4] 0.274 | [5] 0.115 | [6] -0.033 | [7] -0.12 | [8] -0.041 | [9] 0.063 | [10] 0.131

SOAT1 (UniProt P35610)
inactive: [1] -0.017 | [2] 0.053 | [3] -0.094 | [4] 0.029 | [5] 0.009 | [6] 0.013 | [7] -0.04 | [8] -0.016 | [9] -0.051 | [10] -0.09

SLC6A6 (UniProt P31641)
inactive: [1] -0.011 | [2] 0.01 | [3] 0 | [4] 0.135 | [5] 0.024 | [6] -0.053 | [7] -0.012 | [8] -0.011 | [9] -0.02 | [10] 0.084
